SMILES strings stand for the structures. About 83,000 compounds went through this panel and 20% of them were active in at least one assay; those are over-represented in the sample as a whole.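 Growth was measured after 48 h exposure to one concentration of compound in 96-well plates. Values under 10 count as active.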 Unmarked numbers belong to inactive results. Calls of active or inactive are those of the source.

This passage reports growth results from PubChem BioAssay (NCI).

Among the test systems are NCI-H23 lung; NCI-H226 lung; NCI-H322M lung; HOP-62 NSCLC; NCI-H460 lung; NCI-H522 lung; A549/ATCC NSCLC; 786-0 renal; COLO 205 colon; DU-145 prostate; K-562 leukemia; MALME-3M melanoma; MDA-MB-231 breast; RXF 393 renal; SF-268 CNS; SF-295 CNS; SF-539 CNS; UACC-257 melanoma; M14 melanoma; HOP-92 NSCLC.
What all share (assay): NCI-60 one-dose screen, 48 h (100 = growth as untreated, 0 = no growth, -100 = all killed)
Details in all cases: 10 µM unless noted

Regarding `O=c1c2ccccc2nc(-c2ccccc2Cl)n1-c1nnc(C(F)(F)F)s1`, the growth is -0.336% (active) in the assay with NCI-H23 lung; 42.9% in the assay on NCI-H226 lung; 17.6% with NCI-H322M lung; 58.7% in the assay with HOP-62 NSCLC; 24.7% in the assay with NCI-H460 lung; -23.4% (active) in the assay with NCI-H522 lung. Besides, the growth in the assay on A549/ATCC NSCLC is 37.3%; in the assay on 786-0 renal, 22.4%; with COLO 205 colon it was 43.6%; in the assay on DU-145 prostate, 56.8%; with K-562 leukemia it was 11.4%; in the assay on MALME-3M melanoma, -11.5% (active). Besides, the growth was 52.3% in the assay on MDA-MB-231 breast; 38.9% with RXF 393 renal; 38.8% with SF-268 CNS; 12% in the assay with SF-295 CNS; 19.7% in the assay on SF-539 CNS; 30% in the assay on UACC-257 melanoma. Further, the growth with M14 melanoma was 35.1%.
Take `OCCN=Cc1c[nH]c2ccccc12`: the growth with NCI-H23 lung was 91.6%; in the assay with NCI-H226 lung, 83.5%; in the assay with NCI-H322M lung it was 102%; in the assay with HOP-62 NSCLC, 85.1%; with NCI-H460 lung, 103%; in the assay on NCI-H522 lung, 95.2%. Besides, the growth in the assay on A549/ATCC NSCLC was 95.2%; in the assay with 786-0 renal, 95.7%; in the assay on COLO 205 colon, 112%; in the assay with DU-145 prostate, 114%; in the assay with MALME-3M melanoma, 104%; in the assay with MDA-MB-231 breast, 68.6%. Also, the growth in the assay with RXF 393 renal was 118%; with SF-268 CNS it was 107%; in the assay on SF-295 CNS, 89.9%; in the assay on SF-539 CNS, 99.4%; in the assay with UACC-257 melanoma, 110%; with M14 melanoma it was 97.3%.
For `CCCCOC(N)=O`, the growth is 100% in the assay on NCI-H23 lung; 103% in the assay with NCI-H226 lung; 102% in the assay on NCI-H322M lung; 105% with HOP-62 NSCLC; 106% in the assay on NCI-H460 lung; 106% in the assay on NCI-H522 lung. Moreover, the growth in the assay with A549/ATCC NSCLC was 109%; in the assay with 786-0 renal, 104%; with COLO 205 colon, 108%; in the assay with DU-145 prostate it was 109%; in the assay on K-562 leukemia, 102%; in the assay on MDA-MB-231 breast, 109%. Besides, the growth in the assay with SF-268 CNS was 104%; with SF-295 CNS, 105%; in the assay on SF-539 CNS it was 109%; with UACC-257 melanoma it was 110%; in the assay on M14 melanoma, 97.5%.
Take `Cc1ccc(P(=O)(O)O)cc1`: the growth in the assay on NCI-H23 lung was 108%; in the assay on NCI-H226 lung it was 99.2%; with NCI-H322M lung, 111%; in the assay with NCI-H460 lung it was 108%; with HOP-92 NSCLC it was 120%; in the assay on NCI-H522 lung it was 101%. Also, the growth with A549/ATCC NSCLC was 102%; in the assay on 786-0 renal, 103%; in the assay on COLO 205 colon, 126%; in the assay with DU-145 prostate, 116%; with K-562 leukemia, 98.9%; in the assay with MALME-3M melanoma, 96%. The growth is 98.6% in the assay with MDA-MB-231 breast; 98.8% in the assay with RXF 393 renal; 109% in the assay with SF-268 CNS; 100% in the assay with SF-295 CNS; 94.2% with SF-539 CNS; 103% in the assay with UACC-257 melanoma. Further, the growth with M14 melanoma is 104%.
On to `Nc1nc(=S)nc(N)[nH]1`, for which the growth with NCI-H23 lung is 89.5%; with NCI-H226 lung it was 96.9%; with NCI-H322M lung it was 102%; in the assay with HOP-62 NSCLC it was 89%; with NCI-H460 lung, 111%; with 786-0 renal, 88.6%. Also, the growth with DU-145 prostate is 113%; in the assay with K-562 leukemia, 103%; in the assay with MALME-3M melanoma, 102%; with MDA-MB-231 breast, 92.1%; in the assay on RXF 393 renal it was 101%; in the assay with SF-268 CNS, 93.3%. In addition, the growth in the assay with SF-295 CNS is 95.9%; in the assay on SF-539 CNS, 97.1%; in the assay on UACC-257 melanoma it was 87.2%.
With `COc1c(O)cc2c(c1OC)-c1ccc(SC)c(=O)cc1C(NC(C)=O)CC2` (stereo not given), the growth with NCI-H23 lung was 21.4%; in the assay on NCI-H226 lung it was 23.1%; in the assay on NCI-H322M lung, 41.1%; in the assay on HOP-62 NSCLC it was 22.2%; in the assay with NCI-H460 lung, 3% (active); in the assay with NCI-H522 lung, -46.8% (active). The growth in the assay with A549/ATCC NSCLC was 46.4%; in the assay with 786-0 renal it was 19.1%; with COLO 205 colon, -44.6% (active); in the assay with DU-145 prostate it was -28.7% (active); in the assay with K-562 leukemia, -24.9% (active); in the assay with MALME-3M melanoma, 39.9%. For the same molecule, the growth with MDA-MB-231 breast is 2.58% (active); with RXF 393 renal, 20.3%; with SF-268 CNS, 29.7%; with SF-295 CNS, 9.18% (active); in the assay on SF-539 CNS it was -15% (active); with UACC-257 melanoma, 20.1%. Also, the growth in the assay on M14 melanoma is 15.7%.
For the molecule `C=CCOC(=O)C(Br)CC` (stereo not given), the growth in the assay with NCI-H23 lung was 99%; in the assay on NCI-H226 lung, 101%; in the assay on NCI-H322M lung, 108%; in the assay on HOP-62 NSCLC it was 108%; in the assay on NCI-H460 lung, 104%; with NCI-H522 lung, 99.2%. The growth was 107% in the assay on A549/ATCC NSCLC; 106% with 786-0 renal; 103% with COLO 205 colon; 108% with DU-145 prostate; 107% in the assay on K-562 leukemia; 99.9% in the assay with MALME-3M melanoma. The growth was 93.6% in the assay on MDA-MB-231 breast; 118% with RXF 393 renal; 106% with SF-268 CNS; 109% in the assay with SF-295 CNS; 100% in the assay with SF-539 CNS; 104% with UACC-257 melanoma. Also, in the assay on M14 melanoma, the growth is 109%.
With `Cc1ccc(C(=O)O[C@H](C(=O)O)[C@H](OC(=O)c2ccc(C)cc2)C(=O)O)cc1`, the growth with NCI-H23 lung was 102%; with NCI-H226 lung, 104%; with NCI-H322M lung, 104%; in the assay on HOP-62 NSCLC, 110%; with NCI-H460 lung it was 115%; with A549/ATCC NSCLC, 103%. Further, the growth in the assay on 786-0 renal was 101%; with COLO 205 colon, 108%; with DU-145 prostate, 110%; in the assay on K-562 leukemia, 89.9%; in the assay with MALME-3M melanoma, 107%; in the assay with RXF 393 renal it was 115%. Further, the growth is 105% with SF-268 CNS, 118% with SF-295 CNS, 102% in the assay with SF-539 CNS and 94% in the assay on UACC-257 melanoma.
As to `O=C(O)CNCP(=O)(O)O`, the growth was 107% with NCI-H23 lung; 103% in the assay with NCI-H226 lung; 106% in the assay with NCI-H322M lung; 109% in the assay on HOP-62 NSCLC; 119% with NCI-H460 lung; 98.2% in the assay with NCI-H522 lung. Also, the growth is 102% in the assay with A549/ATCC NSCLC; 106% with 786-0 renal; 119% in the assay with COLO 205 colon; 121% in the assay on DU-145 prostate; 101% in the assay with K-562 leukemia; 117% in the assay with MDA-MB-231 breast. The growth in the assay with RXF 393 renal was 121%; in the assay on SF-268 CNS, 113%; in the assay on SF-295 CNS, 107%; in the assay with SF-539 CNS it was 115%; with UACC-257 melanoma, 107%; in the assay on M14 melanoma, 101%.
